In the library only some 7.9% were active in any assay of this set; here they are far more common.
HCMV inh: human cytomegalovirus inhibition; HFF cells, HCMV-luciferase reporter, 72 h; hits give low values; 410,000 compounds, 4.5% hits; activity change, negative = inhibition, % at 57.5 µM; in the data active = activity change below about -60%; inconclusive = no clear call, values can overlap the other calls; inactive = above about -39%
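Cell-based, HFFs, 1000 cells/well, 16 h 37C; cpds in DMSO + HCMV-luc, MOI 1 PFU/cell; 72 h 37C; OneGlo luminescence after 5 min RT; norm. to buffer vs Salinomycin 10uM.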
LASV entry inh: inhibitors of Lassa virus binding or cell entry; Lassa virus pseudotype entry inhibition, cell reporter; Potency, µM (doses to about 37.9 µM), for the others: at the top dose activity change, negative = inhibition, actives largely listed as inhibitors; 300,000 compounds, 1.2% hits; AID 540256; calls by dose curve; tested in HEK293 cells; also: potency is read from the fitted curve at half-maximal effect; nearly all actives have a fitted effect of over 50% in size
HCV inhibitor: HCV inhibition. 340,000 compounds, 3.4% hits. Huh7.5.1 HCVcc-Cre infection, luciferase reporter, 44 h. Potency, µM (top dose mostly 41.8 µM), for the others: at the top dose activity change, negative = inhibition, usual class: inhibitors; active = well fitted inhibition curve with a large enough effect; inconclusive = small, poorly fitted or top-dose-only effect, or another doubt; inactive = no such curve, though single readings can be large or run the other way; also: potency is read from the fitted curve at half-maximal effect
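HCVcc-Cre virus at an moi near 0.5 was added right after compound to cells cultured 4 h from seeding (1,000 cells/well). Luciferase activity was determined 44 h later, 15 min after substrate addition at RT.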
MARV entry inh: inhibitors of Marburg virus binding or cell entry. 300,000 compounds, 1.8% hits. Marburg virus pseudotyped entry inhibition, cell reporter. Potency, µM (highest dose often 37.8 µM), for the others: at the top dose activity change, negative = inhibition, hits mostly inhibitors; calls by dose curve; tested in HEK293 cells; also: potency is read from the fitted curve at half-maximal effect
FMDV inh: blocks foot and mouth disease virus. FMDV antiviral cell-based qHTS. Potency, µM (highest dose often 57.9 µM), without a hit: at the top dose activity change, negative = inhibition, usual class: inhibitors. 410,000 compounds, 1.2% hits; calls by dose curve; tested in HEK293T cells; also: read-out not given here; potency is read from the fitted curve at half-maximal effect; nearly all actives have a fitted effect of over 45% in size
* = called active by the depositor; ? = inconclusive; / = no result shown; [ ] = another dose, or the depositor's remark. % is scaled to controls: 0 for no effect and ±100 for the full control effect.

SMILES	HCMV inh	LASV entry inh	HCV inhibitor	MARV entry inh	FMDV inh
CC(=O)Nc1ccc(S(=O)(=O)N(C)CC(=O)OCC(=O)c2ccc[nH]2)cc1	17	0%[46.1 µM]	28%	-2%	-17%
CCOC(=O)c1c(NC(=O)c2ccc(S(=O)(=O)N(C)C)cc2)sc2c1CCN(C)C2	?	?	/	/	-4%
Cc1nn(Cc2ccccc2)c(Cl)c1C(=O)NC1CCCc2ccccc21 (stereo not drawn)	11	?	35µM*	?	?
COc1ccc(NC(=O)C(C2CC2)n2c(=O)c(-c3ccccc3)nc3ccccc32)cc1 (stereo not drawn)	-34	/	/	/	-11%
CN(C(=O)C=Cc1ccccc1)c1ccccc1	-101*	3%[46.1 µM]	-14%	4%[46.1 µM]	36%
O[Si](CCCN1CCCCC1)(c1ccc(F)cc1)C1CCCCC1 (stereo not drawn)	-18	5.2µM*	?	2.8µM*	?
Cn1c(Sc2ccc(Cl)cc2)c(C=O)c2ccccc21	?	-23%	10µM*	-28%	?
Cc1cc(NC(=O)c2sccc2C)n(-c2nc3ccccc3[nH]2)n1	-70*	-11%	11µM*	?	?
O=C(CCC(=O)Nc1cccc(C(F)(F)F)c1)NCC1CCCO1 (stereo not drawn)	10	1%[46.1 µM]	13%	?	-14%
O=C(C1CCCCC1)N1C[C@H](n2cc(C3CC3)nn2)[C@@H](O)C[C@@H]1c1ccccc1	-16	/	/	/	-19%
COc1ccc(Nc2cc(C)c3ccccc3n2)cc1	57	-10%[46.1 µM]	?	?	12%
COCC(=O)N1CCC2(CCN(Cc3nccs3)CC2)CC1	/	/	/	/	-18%
O=C(Cn1cnc2ccccc21)Nc1ccc(SC(F)F)cc1	-10	-16%[46.1 µM]	8.9µM*	3.2µM*	?
CCCCOP(=O)(c1ccc(N(C)C)cc1)C(O)c1c(Cl)cccc1Cl (stereo not drawn)	-76*	-3%	3%	2%	71%
COc1ccc2cc(C3CC(c4ccco4)=NN3S(=O)(=O)c3ccccc3)c(Cl)nc2c1 (stereo not drawn)	-11	?	?	?	-4%
COCc1ccc(CN2Cc3ccccc3OC(c3ccccc3F)C2)o1 (stereo not drawn)	/	/	/	/	2%
O=C(CSc1nc2c([nH]c3ccccc32)c(=O)n1-c1ccc(Cl)cc1)N1CCc2ccccc21	9	6%[46.1 µM]	/	/	1%
Cc1ccc2c(c1)/C(=C/c1ccccc1F)C(=O)N2	4	/	?	/	-14%
Cc1ccc(CNC(=O)C(=O)NCCCn2ccnc2)cc1	-67*	-23%	23%	4%	-9%
COc1cc2c(c(OC)c1)C(=O)OC(C)CCCC(=O)CCCCC2 (stereo not drawn)	-10	-21%	-1%	?	?
O=C1C(=C(I)I)c2ccccc2-c2ccccc21	-100*	?	8.9µM*	?	18µM*
CN(C(=S)NC(=O)/C=C/c1ccc(F)cc1)C1CCCCC1	-76*	-1%	4%	1%	7%
CCN(CC)S(=O)(=O)c1cccc(S(=O)(=O)c2cccc(S(=O)(=O)N(CC)CC)c2)c1	-69*	?	11µM*	?	-4%
COc1c(C)cc(C(=O)C2CCCN(Cc3ccccn3)C2)cc1C (stereo not drawn)	-65*	-26%[46.1 µM]	-2%	?	-22%
CCCCc1c(-c2ccccc2OC)ncn1Cc1ccc(-c2ccccc2)cc1	-22	/	/	/	28µM*
SMILES	HCMV inh	LASV entry inh	HCV inhibitor	MARV entry inh	FMDV inh
COc1ccccc1NC(=O)c1ccc([N+](=O)[O-])o1	-63*	/	-24%	/	-26%
O=[N+]([O-])/C=C/c1cn(Cc2ccc(Cl)cc2)c2ccccc12	-39	?	?	?	35µM*
Cc1ccc(NC(CC(=O)c2ccccc2)c2ccc(F)cc2)cc1 (stereo not drawn)	-26	17%	8%	-6%	17%
O=C(NCCCN1CCCC1)Nc1ccc(F)cc1	21	0%[46.1 µM]	0%	4%[46.1 µM]	6%
CCOC(=O)Cc1csc(NC(=O)CCS(=O)(=O)Cc2ccccc2)n1	31	-3%	-17%	0%	-22%
Cc1cc(OCC(=O)Nc2ccc(CN3CCOCC3)cc2)c2c(C)c(C)c(=O)oc2c1	49	/	11µM*	/	?
Cc1cccc(Cn2nc(C(C)(C)C)cc2C(=O)Nc2ccc(F)cc2)c1	-93*	?	?	?	?
CCOc1ccc(CN2CCCC(C(=O)c3ccccc3OC)C2)cc1 (stereo not drawn)	-8	?	?	8.9µM*	-4%
Cc1ccc2c(c1)C1CN(C)CCC1N2C(=O)Nc1cccc(C(F)(F)F)c1 (stereo not drawn)	-6	-24%	?	?	16%
COc1ccc(OCCNC(=O)c2cccc(Oc3ccc(C(F)(F)F)cc3[N+](=O)[O-])c2)cc1	-66*	-30%	?	?	?
Cc1[nH][nH]c(=O)c1C(c1c(C)[nH][nH]c1=O)c1cn(Cc2ccc(F)cc2)c2ccccc12	/	-29%	-7%	-20%	?
COc1ccc(CNC(=O)c2ccc3c(c2)N(Cc2c(F)cccc2Cl)C(=O)CS3)cc1	-31	?	/	11µM*	-25%
COc1ccccc1-c1ccc(=O)n(CC(=O)NC2CCc3ccccc32)n1 (stereo not drawn)	-87*	0%[46.1 µM]	-8%	?	-9%
NS(=O)(=O)c1ccc(NC(=O)/C=C/c2cccc(Cl)c2)cc1	-13	1%	11µM*	-6%	-5%
Cc1ccccc1NC1=C/C(=N\S(=O)(=O)c2ccc(C(=O)O)cc2)c2ccccc2C1=O	29	?	?	8.9µM*	?
Cn1cc[n+](C)c1P(=S)(c1ccccc1)c1ccccc1	-10	/	8%	/	-10%
Cc1ccc(-c2cc(C(F)(F)F)n3nc(C(=O)NCCCn4ccnc4)cc3n2)cc1C	13	0%	5µM*	-11%	-13%
CCc1ccc(S(=O)(=O)/N=C2\C=C(NS(=O)(=O)c3ccccc3)C(=O)c3ccccc32)cc1	-36	/	-27%	/	71%
COc1ccc(S[C@]2(C(=O)N3CCOCC3)CC(=O)N(c3ccc4ccccc4c3)[C@@H]2c2ccc(OC)cc2)cc1	-10	/	/	/	/
CCc1ccccc1NC(=O)CN(C)C(=O)Cn1cnc2ccc(Cl)cc2c1=O	0	-1%	6%	1%	-26%
COC(=O)[C@@]1(C=C2c3ccc(OC)cc3[C@@H](OC)[C@@H]2C)[C@@H]2C=CC[C@@H]21	/	/	/	-11%[14.2 µM]	/
Cc1nc(NCc2ccc(S(N)(=O)=O)cc2)c2c(C)c(C)sc2n1	-20	7%	-30%	-26%[46.1 µM]	?

Source: PubChem (National Center for Advancing Translational Sciences (NCATS))
